Most compounds without a hit are left out; they make up all but 5.6% or so of the library.
H9c2 protect = cardioprotection against H2O2-induced cell death, primary screen, uHTS, H9c2 cells, ATPLite luminescence | protection from H2O2 cell death, % at 20 µM | 0.63% of 360,000 active | H9c2 cardiomyocytes, H2O2 injury protection, 2 h | AID 588492, 2011;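 active = compounds giving at least 50% protection of heart cells from peroxide-induced death in the single-dose screen, raw or plate-pattern-corrected value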;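 note: 0% = DMSO wells with peroxide and 100% = DMSO wells without peroxide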
PfM18AAP inh-1 = PfM18AAP inhibitors, malaria aminopeptidase, primary screen, biochemical, QFRET, recombinant enzyme. AID 1822, 2009. H-Glu-NHMec fluorogenic cleavage. inhibition, % at 7.35 µM. 1.2% of 290,000 active;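 active = inhibition above the campaign mean inhibition over all tested compounds plus 3 SD, cut at about 28% in these data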;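 note: 0% = plate median of test compound wells and 100% = 2 mM ZnCl2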
PHOSPHO1 block = PubChem AID 1565; recombinant PHOSPHO1, absorbance phosphatase assay; Phosphoethanolamine/phosphocholine phosphatase (Homo sapiens), Q8TCT1; 1.1% of 290,000 active; inhibition, % at 13.3 µM; in the data active = inhibition above about 60%
PfG6PD inh = PfG6PD enzyme inhibitors, primary screen, biochemical, fluorescence intensity, uHTS; glucose-6-phosphate dehydrogenase-6-phosphogluconolactonase (Plasmodium falciparum 3D7); PfGluPho enzyme, NADPH resazurin-diaphorase fluorescence; inhibition, % at 20 µM; 0.78% of 350,000 active;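 active = inhibition reaching at least a set limit at 20 µM in the primary screen, cut at about 59% in these data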;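 note: 0% = DMSO wells with substrate and 100% = DMSO wells lacking glucose-6-phosphate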
ALR inh = inhibitors of human ALR sulfhydryl oxidase, primary screen, biochemical, H2O2 detection, HRP-luminol luminescence, single point. inhibition, % (no concentration beside the values). FAD-linked sulfhydryl oxidase ALR (Homo sapiens), P55789. AID 485317, 2010. purified ALR, DTT oxidation. 3.8% of 290,000 active;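 active = mean replicate inhibition above about 79%, with every replicate also reaching it, limit read from the data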
Target sequence (P55789 whole entry, looked up): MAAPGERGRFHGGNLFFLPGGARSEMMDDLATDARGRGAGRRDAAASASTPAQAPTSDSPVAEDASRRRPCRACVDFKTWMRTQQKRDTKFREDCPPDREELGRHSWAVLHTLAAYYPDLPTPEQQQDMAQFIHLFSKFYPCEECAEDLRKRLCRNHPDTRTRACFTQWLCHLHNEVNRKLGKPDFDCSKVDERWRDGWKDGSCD
PfM18AAP inh-2 = PfM18AAP inhibitors, malaria aminopeptidase, confirmation, biochemical, QFRET, recombinant enzyme, triplicate. shares compounds with PfM18AAP inh-1. H-Glu-NHMec fluorogenic cleavage. inhibition, % at 7.35 µM. 28% of 2,400 active;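 active = mean inhibition over replicate wells above the hit cutoff set for the earlier primary screen, cut at about 29% in these data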;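 note: 0% = median of test compound wells and 100% = 2 mM ZnCl2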
CTSL1 confirm = cathepsin L1 inhibitors, retest, confirmation, counter-screen for PFM18AAP inhibitor project, biochemical, QFRET, triplicate. 2,400 tested, under 10 active. purified cathepsin L1, Z-Leu-Arg-MCA fluorescence. shares compounds with PfM18AAP inh-1. inhibition, % at 5.96 µM;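 active = average inhibition across replicates above the hit cutoff set in the earlier primary screen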;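 note: 0% = median of test compound wells and 100% = Z-Phe-Ala-diazomethylketone 1 µM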
Target sequence (P07711 whole entry, looked up): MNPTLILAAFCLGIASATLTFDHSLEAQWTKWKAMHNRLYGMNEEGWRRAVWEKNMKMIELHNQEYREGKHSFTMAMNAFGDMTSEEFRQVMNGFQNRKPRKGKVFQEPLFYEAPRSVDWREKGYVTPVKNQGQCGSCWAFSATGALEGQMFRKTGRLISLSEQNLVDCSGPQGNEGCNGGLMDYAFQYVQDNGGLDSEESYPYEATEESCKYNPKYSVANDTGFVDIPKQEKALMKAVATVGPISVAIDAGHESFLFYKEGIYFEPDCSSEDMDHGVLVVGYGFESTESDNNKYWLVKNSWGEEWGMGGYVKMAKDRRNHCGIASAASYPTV
* = called active by the depositor; nt = no result given.

SMILES	H9c2 protect	PfM18AAP inh-1	PHOSPHO1 block	PfG6PD inh	ALR inh	PfM18AAP inh-2	CTSL1 confirm
CN(c1ccccc1)S(=O)(=O)c1ccc(Cl)c(C(=O)Nc2ccccc2N2CCOCC2)c1	3	nt	nt	6	nt	nt	nt
O=c1c2cc([N+](=O)[O-])ccc2nc(CN2CCN(c3ccccn3)CC2)n1-c1ccccc1F	-3	0	33	24	1	nt	nt
COc1ccc(C2SCC(=O)N2c2ccccc2)cc1 (stereo not given)	-1	-15	5	-13	nt	nt	nt
O=[N+]([O-])c1ccccc1N(S(=O)(=O)c1ccccc1)S(=O)(=O)c1ccccc1	24	nt	nt	6	nt	nt	nt
Cc1ccc(NC(=S)Nn2cnnc2)cc1	-3	77*	13	42	7	67*	0
C=CCSC1=N/C(=C\c2cc(OCC)c(OC(C)=O)c([N+](=O)[O-])c2)C(=O)S1	-14	38*	7	36	98*	-44	2
COc1ccc(/C=C2\CCCC3C2=NN(C(=O)CSc2n[nH]c(N)n2)C3c2ccc(OC)cc2)cc1 (stereo not given)	-4	9	53	12	-9	nt	nt
O=S1(=O)CC(N2CC=CC2)CN1C1CCCCC1 (stereo not given)	2	nt	nt	nt	nt	nt	nt
O=C(NNc1nc2c(F)cccc2s1)C1=COCCO1	-7	44*	27	8	100*	11	-1
CC(=O)Nc1ccc(NCC(=O)c2ccccc2)cc1	17	34*	39	10	65	-35	0
CC(/C=N/n1c(-c2ccc(Cl)cc2)n[nH]c1=S)=C\c1ccco1	4	15	-25	10	47	nt	nt
CCc1ccc(OCC(=O)Nc2ccc(S(=O)(=O)Nc3cc(C)on3)cc2)c(Br)c1	0	-1	8	-31	9	nt	nt
COc1cc(CN2CCN(C(=O)CC(C)C)CC2)c([N+](=O)[O-])cc1OC	-3	18	nt	18	-14	nt	nt
COc1ccc(/C=N/Nc2nc(C(=O)O)cs2)cc1	0	34*	nt	0	30	-4	0
CCOC(=O)NC(=O)COC(=O)c1ccc(Sc2ncn[nH]2)c([N+](=O)[O-])c1	3	89*	-10	-21	-1	91*	-6
S=C(Nc1cccc(Cl)c1Cl)Nn1cnnc1	-7	82*	-11	39	-5	82*	-1
CCc1nnc(NC(=O)CSc2nnc(CNC(=O)c3ccccc3)o2)s1	3	nt	nt	-12	nt	nt	nt
C/C(Cn1nc([N+](=O)[O-])cc1C)=N\NC(=O)c1ccc(O)cc1O	6	41*	-68	-18	5	4	6
S=C(Nc1ccccc1)Nc1ccc(Br)cc1	-8	-8	28	-2	-3	nt	nt
CC(=O)N1C[C@H]2CON(C)[C@H]2C[C@H]1c1ccccc1	3	nt	nt	nt	nt	nt	nt
N#Cc1c(/N=C/c2cccs2)sc2c1CCCCC2	-8	34*	39	28	95*	-23	7
Nc1cc(C(=O)O)ccc1Nc1ccccc1	2	54*	0	-17	nt	-5	0
CNc1nc2c(c(=O)[nH]c(=O)n2C)n1CCCc1ccccc1	2	-7	13	12	8	nt	nt
COCc1cc(C)c(C#N)c(=S)[nH]1	-5	32*	42	70*	21	35*	-1
Cc1sc2c(c1C)C(=O)NC(c1cccc(O)c1)N2 (stereo not given)	nt	49*	100*	nt	nt	-8	2
SMILES	H9c2 protect	PfM18AAP inh-1	PHOSPHO1 block	PfG6PD inh	ALR inh	PfM18AAP inh-2	CTSL1 confirm
Cc1ccc(CS(=O)Cc2ccc(C(=O)N3CCN(c4ccccn4)CC3)o2)cc1 (stereo not given)	9	-1	26	9	-1	nt	nt
CC(=O)NNC(=O)CN1C(=O)/C(=C/c2ccccc2)SC1=S	5	34*	16	-23	nt	-29	4
Cc1[nH][nH]c(=O)c1C(c1ccc(N(C)C)c(Br)c1)c1c(C)[nH][nH]c1=O	8	36*	25	16	17	17	5
COc1cc(/C=N/N2CCN(Cc3ccccc3)CC2)cc(OC)c1OC(C)=O	0	36*	nt	24	-23	3	3
COC(=O)c1ccccc1CSc1nsc(/C=C/N(C)C)c1C#N	-10	48*	-144	49	nt	6	2
O=S(=O)(Nc1ccccc1N1CCCC1)c1ccccc1C(F)(F)F	-12	nt	nt	16	nt	nt	nt
COc1ccc(CNC(=O)N2CCN(C(=O)c3ccccc3)CC2)cc1	6	nt	nt	-1	nt	nt	nt
CCOC(=O)c1nc(NNC(C)=O)sc1C	-2	37*	32	-13	13	-3	-2
O=C(NNc1ccccc1[N+](=O)[O-])Nc1ccc(F)cc1	5	38*	-5	31	nt	1	4
O=C(COC(=O)C1CC2C=CC1C2)Nc1c(Br)cc([N+](=O)[O-])cc1Br (stereo not given)	-3	nt	nt	37	-21	nt	nt
CC(C)=C(NC(=O)c1ccccc1)C(=O)Nc1ccc(C(=O)O)cc1	-5	4	36	12	-5	nt	nt
O=C(N/N=C/c1coc2ccccc2c1=O)c1cc(O)cc(O)c1	4	39*	9	26	nt	3	3
Cc1ccc(C(=S)N2CCN(Cc3ccccc3)CC2)cc1	-11	52*	-155	27	-6	-6	6
CCC(C)N(C(=O)COC(=O)CNC(=O)c1sc2ccccc2c1Cl)C1CCS(=O)(=O)C1 (stereo not given)	-6	9	43	-14	-3	nt	nt
CCOc1ccc(NC(=O)c2sc3nc(N4CCOCC4)c4c(c3c2N)CC(C)(C)OC4)cc1	-2	42*	29	51	-2	0	-1
Cc1noc(NS(=O)(=O)c2ccc(NC(=O)/C=C/c3ccc(C(C)C)cc3)cc2)c1C	-2	2	nt	-15	14	nt	nt
O=C(CSc1nnc(-c2cccc(F)c2)o1)Nc1nncs1	9	50*	2	-10	25	-32	-3
CCc1nnc(NC(=O)CSc2nnc(Cc3ccc(OC)cc3)o2)s1	6	41*	43	-22	9	-33	-3
COc1ccc(NC(=O)c2cccc3c(-c4cnn(C)c4)coc23)cc1	44	nt	nt	nt	nt	nt	nt

High-throughput results from PubChem.
